# Test results as given in PubChem BioAssay.
# System: not listed separately
# Experiment: inhibitors of PAF-induced NFkB signaling in CF airway cells, dose response, cell-based, uHTS hits, panel, cytotoxicity readout (AID 624344)
# Details: CF bronchial epithelial cells, PAF-induced NFkB reporter inhibition, with PAF, run 2; at 79 µM (top of the series) unless noted; in the data active = activity above about 50%; inactive = the rest
row,Compound,inhibition [%]
1,N#CC(C#N)=C1SC(=Nc2ccccc2)C(=Nc2ccccc2)N1c1ccccc1,99.1
2,CC(C)C[C@@H](CN1CCCC1CN1C(=S)NC[C@@H]1Cc1ccc(O)cc1)N1C[C@H](Cc2ccc(O)cc2)N(CC2CCCCCC2)C1=S (some centres not stated),101
3,Cc1cccc(N(Cc2cc(=O)[nH]c3ccccc23)C(=O)CCl)c1,90.7
4,O=C(COC(=O)c1ccccc1C(=O)c1ccc(Cl)c([N+](=O)[O-])c1)NC1CCCCCC1,99.7
5,COc1ccc2[nH]cc(C(=O)CCl)c2c1,99.6
6,CCS(=O)(=O)c1ncc(Cl)c(C(=O)Nc2ccccc2OC)n1,86
7,Clc1ccc(Cn2ncc3c(N4CCN(c5ccccc5)CC4)ncnc32)cc1,94.9
8,CCOC(=O)C1=C(CC)Nc2ccccc2N=C1NC(=O)Nc1ccc(Cl)c(Cl)c1,103
9,CCOC(=O)c1sc(NC(=O)c2cccc(S(=O)(=O)N3CCc4ccccc43)c2)c(C#N)c1C,80.5
10,COc1ccc(OC)c(N(CCN2C(=O)c3ccccc3C2=O)C(=O)CCl)c1,101
11,Cc1nn(-c2ccccc2)c(Cl)c1C(=O)N1CCN(c2ncnc3c2cnn3-c2ccccc2)CC1,98.4
12,O=Nc1ccc(NO)c2ccccc12,48.9
13,O=C(NCCC1=CCCCC1)c1coc(=O)c(Br)c1,74.3
14,CCOc1ccccc1NC(=O)c1nc(S(=O)(=O)Cc2ccccc2)ncc1Cl,83.5

# Target: Tumor necrosis factor receptor superfamily member 10B (Homo sapiens) (UniProt O14763)
# Experiment: caspase-8 TRAIL sensitization, hit retest, confirmation, cell-based, NB7+caspase-8, with/without TRAIL, luminescence panel (AID 651596)
# Details: NB7 neuroblastoma + caspase-8, TRAIL sensitization, luminescence viability, with TRAIL, mean of runs, at 10 µM, stronger effect = higher value
# Sequence of Tumor necrosis factor receptor superfamily member 10B (Homo sapiens) (O14763 whole entry, looked up): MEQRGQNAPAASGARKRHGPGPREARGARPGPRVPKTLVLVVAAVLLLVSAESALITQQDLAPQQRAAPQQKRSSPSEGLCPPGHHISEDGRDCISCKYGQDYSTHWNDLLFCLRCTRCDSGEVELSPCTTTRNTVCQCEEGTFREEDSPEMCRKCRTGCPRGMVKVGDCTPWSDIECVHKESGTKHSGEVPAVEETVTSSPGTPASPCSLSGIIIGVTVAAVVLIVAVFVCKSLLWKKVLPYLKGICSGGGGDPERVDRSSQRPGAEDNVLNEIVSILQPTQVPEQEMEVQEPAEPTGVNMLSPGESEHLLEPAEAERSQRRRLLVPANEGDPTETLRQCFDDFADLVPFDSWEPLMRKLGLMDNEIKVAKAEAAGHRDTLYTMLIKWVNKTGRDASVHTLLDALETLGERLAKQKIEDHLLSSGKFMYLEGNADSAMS
row,Compound,activity [%]
1,N#CC(C#N)=C1SC(=Nc2ccccc2)C(=Nc2ccccc2)N1c1ccccc1,92.6
2,CC(C)C[C@@H](CN1CCCC1CN1C(=S)NC[C@@H]1Cc1ccc(O)cc1)N1C[C@H](Cc2ccc(O)cc2)N(CC2CCCCCC2)C1=S (some centres not stated),18.3
3,Cc1cccc(N(Cc2cc(=O)[nH]c3ccccc23)C(=O)CCl)c1,98.3
4,O=C(COC(=O)c1ccccc1C(=O)c1ccc(Cl)c([N+](=O)[O-])c1)NC1CCCCCC1,98.1
5,COc1ccc2[nH]cc(C(=O)CCl)c2c1,99.1
6,CCS(=O)(=O)c1ncc(Cl)c(C(=O)Nc2ccccc2OC)n1,98.4
7,Clc1ccc(Cn2ncc3c(N4CCN(c5ccccc5)CC4)ncnc32)cc1,69.5
8,CCOC(=O)C1=C(CC)Nc2ccccc2N=C1NC(=O)Nc1ccc(Cl)c(Cl)c1,63.9
9,CCOC(=O)c1sc(NC(=O)c2cccc(S(=O)(=O)N3CCc4ccccc43)c2)c(C#N)c1C,53.4
10,COc1ccc(OC)c(N(CCN2C(=O)c3ccccc3C2=O)C(=O)CCl)c1,98.7
11,Cc1nn(-c2ccccc2)c(Cl)c1C(=O)N1CCN(c2ncnc3c2cnn3-c2ccccc2)CC1,82
12,O=Nc1ccc(NO)c2ccccc12,79.8
13,O=C(NCCC1=CCCCC1)c1coc(=O)c(Br)c1,76.4
14,CCOc1ccccc1NC(=O)c1nc(S(=O)(=O)Cc2ccccc2)ncc1Cl,79.4

# System: not listed separately
# Experiment: as above
# Details: NB7 neuroblastoma + caspase-8, without TRAIL, luminescence viability, without TRAIL, mean of runs, at 10 µM
row,Compound,activity [%]
1,N#CC(C#N)=C1SC(=Nc2ccccc2)C(=Nc2ccccc2)N1c1ccccc1,83.6
2,CC(C)C[C@@H](CN1CCCC1CN1C(=S)NC[C@@H]1Cc1ccc(O)cc1)N1C[C@H](Cc2ccc(O)cc2)N(CC2CCCCCC2)C1=S (some centres not stated),52
3,Cc1cccc(N(Cc2cc(=O)[nH]c3ccccc23)C(=O)CCl)c1,98.5
4,O=C(COC(=O)c1ccccc1C(=O)c1ccc(Cl)c([N+](=O)[O-])c1)NC1CCCCCC1,97.2
5,COc1ccc2[nH]cc(C(=O)CCl)c2c1,99.2
6,CCS(=O)(=O)c1ncc(Cl)c(C(=O)Nc2ccccc2OC)n1,99
7,Clc1ccc(Cn2ncc3c(N4CCN(c5ccccc5)CC4)ncnc32)cc1,66.8
8,CCOC(=O)C1=C(CC)Nc2ccccc2N=C1NC(=O)Nc1ccc(Cl)c(Cl)c1,64.3
9,CCOC(=O)c1sc(NC(=O)c2cccc(S(=O)(=O)N3CCc4ccccc43)c2)c(C#N)c1C,41.3
10,COc1ccc(OC)c(N(CCN2C(=O)c3ccccc3C2=O)C(=O)CCl)c1,97.6
11,Cc1nn(-c2ccccc2)c(Cl)c1C(=O)N1CCN(c2ncnc3c2cnn3-c2ccccc2)CC1,59.6
12,O=Nc1ccc(NO)c2ccccc12,47.2
13,O=C(NCCC1=CCCCC1)c1coc(=O)c(Br)c1,22.7
14,CCOc1ccccc1NC(=O)c1nc(S(=O)(=O)Cc2ccccc2)ncc1Cl,99.5
